Drawing on PMC4242493, “Sequence specificity incompletely defines the genome-wide occupancy of Myc”, this text covers binding signal for 172 sequences.

In all, about 33,000 sequences were measured (“normalized occupancy”: median about 0.075, highest 2% from about 0.095 on). The full list was thinned out, with the highest values kept by preference.

Chain of MaxL homodimer (P61244 whole entry): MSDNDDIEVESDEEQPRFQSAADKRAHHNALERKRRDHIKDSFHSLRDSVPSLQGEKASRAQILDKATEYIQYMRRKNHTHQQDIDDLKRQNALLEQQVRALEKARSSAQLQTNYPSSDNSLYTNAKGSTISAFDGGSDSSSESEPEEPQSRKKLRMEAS

The target in the assay is MaxL homodimer (Homo sapiens, UniProt P61244 1-160). The experiment in a line: universal protein-binding microarray (PBM); PBS-based mixture, 10 nM His-tagged protein dimer, 2% milk, 200 ng/uL BSA, 50 ng/uL salmon testes DNA, 0.02% TX-100; detection with Alexa 488 anti-His antibody;; high values mean tight binding. The note with it: protein: recombinant; tags: C-terminal His-tag (pET21a); chain copies: 2; dsDNA, one strand shown. In a few lines:
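Binding occupancy is a fluorescence intensity normalised to the intensity of the highest-ranked sequence word. Those intensities came from 8-mers on Agilent 4 x 44 K 'all 10-mer' universal arrays incubated with 10 nM His-tagged protein dimer. Bound protein was detected with 10 ng/μL fluorophore-conjugated anti-His antibody before scanning on a GenePix 4400A.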
Consider ACTAACAT, for which the binding signal is 0.0807 normalized occupancy.
Regarding AGATGCGC, the binding signal was 0.077 normalized occupancy.
As for ATCACGTC, the binding signal turned out to be 0.0875 normalized occupancy.
With GAACGCGA the figure was 0.0778 normalized occupancy; with CAGGTCAG, 0.0752 normalized occupancy; with CTTGGTCC, 0.0723 normalized occupancy.
As to CATGCTTC, the binding signal was 0.106 normalized occupancy.
As for AACACACA, the binding signal came out at 0.0847 normalized occupancy.
With CTATGCTA the figure was 0.0768 normalized occupancy; with ATGCATGA, 0.0997 normalized occupancy.
Take AACGTTCA: the binding signal turned out to be 0.0836 normalized occupancy.
The same measure for AAACGTAG: 0.0771 normalized occupancy.
As for CCACGTGC, the binding signal worked out at 0.814 normalized occupancy.
CCTATTAA: the binding signal stood at 0.0743 normalized occupancy.
Turning to ACGTATTA, the binding signal turned out to be 0.0818 normalized occupancy.
Take ATGGCTGC: the binding signal came out at 0.0809 normalized occupancy.
As for ACACAGTC, the binding signal is 0.0783 normalized occupancy.
For GGCGGTGA, the binding signal is 0.0725 normalized occupancy.
On to CTCGTTTC, for which the binding signal amounted to 0.0748 normalized occupancy.
Regarding ATGCGTTC, the binding signal amounted to 0.0856 normalized occupancy.
Turning to ATAACGCC, the binding signal worked out at 0.0792 normalized occupancy.
With ACGTGCAC the figure was 0.113 normalized occupancy; with CACCTGTC, 0.0839 normalized occupancy.
The same measure for AGATGCCC: 0.0786 normalized occupancy; for AACTTGCC: 0.0757 normalized occupancy; for CATGCGCG: 0.11 normalized occupancy.
As to CAATCTCG, the binding signal was determined as 0.0753 normalized occupancy.
Consider TCCATGCA, for which the binding signal is 0.0861 normalized occupancy.
As to CGTGACCA, the binding signal came out at 0.0992 normalized occupancy.
As for CCCACCCA, the binding signal came to 0.0925 normalized occupancy.
Take CGCCCCCC: the binding signal stood at 0.0791 normalized occupancy.
With ACATGAAG the figure was 0.0842 normalized occupancy; with GGAGACAA, 0.0754 normalized occupancy; with AAAGCACG, 0.0922 normalized occupancy.
On to GATCATGA, for which the binding signal turned out to be 0.0863 normalized occupancy.
As for GCGAGCAA, the binding signal worked out at 0.0723 normalized occupancy.
As to GAGATGGA, the binding signal was 0.0798 normalized occupancy.
Consider AAGCATCC, for which the binding signal is 0.0817 normalized occupancy.
For the sequence AGGTGGCA, the binding signal came to 0.082 normalized occupancy.
With CAATGCCG the figure was 0.0728 normalized occupancy; with GACAAAAC, 0.0749 normalized occupancy.
The same measure for ACACATTG: 0.102 normalized occupancy.
Turning to CATATGCA, the binding signal came out at 0.0978 normalized occupancy.
On to ACACCTGC, for which the binding signal was found to be 0.0956 normalized occupancy.
For CCCGCGCC, the binding signal came out at 0.0733 normalized occupancy.
Turning to CTTGTCAC, the binding signal was 0.0759 normalized occupancy.
Consider AGCGTGTG, for which the binding signal stood at 0.0954 normalized occupancy.
For the sequence AAGTGATG, the binding signal was determined as 0.0756 normalized occupancy.
With CGCCACGC, the binding signal turned out to be 0.0953 normalized occupancy.
ATATGATC: the binding signal was 0.0857 normalized occupancy.
For the sequence CAGAGACA, the binding signal is 0.0742 normalized occupancy.
Regarding GAACCAAC, the binding signal is 0.0752 normalized occupancy.
With CAAGAAAC, the binding signal worked out at 0.0724 normalized occupancy.
Regarding TATAAACA, the binding signal was determined as 0.0776 normalized occupancy.
In the case of GTACGGGA, the binding signal is 0.0747 normalized occupancy.
As for ATGCGCAT, the binding signal turned out to be 0.102 normalized occupancy.
For CTACCACA, the binding signal was determined as 0.0867 normalized occupancy.
ACCATGCG: the binding signal came out at 0.136 normalized occupancy.
In the case of ACATGGGT, the binding signal came out at 0.1 normalized occupancy.
With ACGAAAGC the figure was 0.0763 normalized occupancy; with ACCATGGC, 0.0734 normalized occupancy; with AGGTCACG, 0.082 normalized occupancy.
For the sequence GGATGCGA, the binding signal was found to be 0.0783 normalized occupancy.
Take AATTACAG: the binding signal amounted to 0.0778 normalized occupancy.
On to ACGTGTCG, for which the binding signal was 0.106 normalized occupancy.
With CACGCTAA the figure was 0.0891 normalized occupancy; with CATGTGCG, 0.181 normalized occupancy.
On to ACACGTTG, for which the binding signal came out at 0.128 normalized occupancy.
Turning to AAACAGTG, the binding signal was found to be 0.0728 normalized occupancy.
For CTGGACGA, the binding signal was found to be 0.0734 normalized occupancy.
Consider ACACAGGC, for which the binding signal stood at 0.0789 normalized occupancy.
With ATCATGGA, the binding signal amounted to 0.0834 normalized occupancy.
With TAGCATGA, the binding signal is 0.0921 normalized occupancy.
Consider CACGAGTG, for which the binding signal was 0.0961 normalized occupancy.
With AGGATGAC, the binding signal came to 0.0813 normalized occupancy.
As for CCGTGGCA, the binding signal was determined as 0.077 normalized occupancy.
As for CGGTCTCA, the binding signal came to 0.0736 normalized occupancy.
With GCACCAGC, the binding signal was found to be 0.0755 normalized occupancy.
Take CATTTGTA: the binding signal is 0.0834 normalized occupancy.
For AGATGCCA, the binding signal was 0.0772 normalized occupancy.
Regarding ACACATGA, the binding signal was found to be 0.107 normalized occupancy.
On to GGCGTTCA, for which the binding signal came to 0.0718 normalized occupancy.
As for CTCGTGAA, the binding signal was 0.0894 normalized occupancy.
With AGAATGTC the figure was 0.0744 normalized occupancy; with CACGCGCG, 0.133 normalized occupancy.
Turning to CAGGCATA, the binding signal is 0.0804 normalized occupancy.
With ACCCACAT, the binding signal is 0.0932 normalized occupancy.
With CGCGCGGA, the binding signal was 0.0836 normalized occupancy.
For the sequence CCAATGGA, the binding signal was 0.0747 normalized occupancy.
Consider AGATGCAC, for which the binding signal is 0.0867 normalized occupancy.
In the case of CCCATGCG, the binding signal turned out to be 0.138 normalized occupancy.
For CACGACAC, the binding signal was determined as 0.0789 normalized occupancy.
The same measure for AATGCTCG: 0.0783 normalized occupancy.
Consider TGCGCCCA, for which the binding signal was found to be 0.0758 normalized occupancy.
With GGTGCACA the figure was 0.078 normalized occupancy; with ACCCCGTA, 0.0818 normalized occupancy; with CACGCGGA, 0.15 normalized occupancy.
The same measure for AGCACACG: 0.0942 normalized occupancy; for AAGAATTG: 0.0747 normalized occupancy.
For CCCGTGTC, the binding signal was 0.0814 normalized occupancy.
As to CATGCTCC, the binding signal came to 0.105 normalized occupancy.
For CGCAGTAC, the binding signal is 0.0724 normalized occupancy.
Regarding ACACGTCT, the binding signal was 0.0781 normalized occupancy.
ATTCCGAC: the binding signal was found to be 0.0732 normalized occupancy.
For CACGCGAC, the binding signal is 0.131 normalized occupancy.
For CCCGTCCC, the binding signal amounted to 0.0747 normalized occupancy.
For AGTATTAT, the binding signal is 0.0827 normalized occupancy.
As to ACAGCGTC, the binding signal worked out at 0.0731 normalized occupancy.
With CGTTACAC the figure was 0.0819 normalized occupancy; with GTTGTTTA, 0.0784 normalized occupancy; with CCACCTGC, 0.0984 normalized occupancy.
In the case of AAAGTGAA, the binding signal is 0.0782 normalized occupancy.
Consider AAAACGAT, for which the binding signal was found to be 0.0742 normalized occupancy.
With ACTTGTAC, the binding signal came to 0.0751 normalized occupancy.
ACACCAAG: the binding signal came to 0.0798 normalized occupancy.
Take CATCTTCA: the binding signal was found to be 0.0786 normalized occupancy.
With CGCGCGTA the figure was 0.0797 normalized occupancy; with AGACACAT, 0.0849 normalized occupancy.
Consider CCACGCTC, for which the binding signal was 0.0965 normalized occupancy.
Take AAGTGCAG: the binding signal stood at 0.0763 normalized occupancy.
On to ATGTTCAG, for which the binding signal was determined as 0.0809 normalized occupancy.
Consider GAATTATA, for which the binding signal stood at 0.0789 normalized occupancy.
In the case of ACACTGAC, the binding signal was 0.0742 normalized occupancy.
In the case of AAACGCGA, the binding signal is 0.0771 normalized occupancy.
For the sequence GTGTGTGA, the binding signal is 0.0839 normalized occupancy.
Regarding ATAACACA, the binding signal came out at 0.0874 normalized occupancy.
With GTATGCAC, the binding signal is 0.0856 normalized occupancy.
Consider GCGACGCA, for which the binding signal turned out to be 0.0736 normalized occupancy.
Consider ACCCACTA, for which the binding signal is 0.085 normalized occupancy.
Take CAATTAAA: the binding signal was found to be 0.0744 normalized occupancy.
As to AGGAACAG, the binding signal was 0.0793 normalized occupancy.
In the case of GACGTTTA, the binding signal came out at 0.0757 normalized occupancy.
Take TGTAACAA: the binding signal is 0.0771 normalized occupancy.
As to GTGGACGA, the binding signal is 0.0753 normalized occupancy.
Turning to GACATGTC, the binding signal was determined as 0.0872 normalized occupancy.
The same measure for ACGATTTC: 0.0741 normalized occupancy; for ACGTGGGG: 0.0991 normalized occupancy.
ATGACGCG: the binding signal worked out at 0.0781 normalized occupancy.
For the sequence CTGGTCGC, the binding signal turned out to be 0.0732 normalized occupancy.
Consider CTGTGCAA, for which the binding signal turned out to be 0.0754 normalized occupancy.
In the case of CTGCGTGC, the binding signal was 0.0861 normalized occupancy.
As to ACATGATA, the binding signal stood at 0.0928 normalized occupancy.
ACTCATGG: the binding signal amounted to 0.0945 normalized occupancy.
For the sequence AAATGTGT, the binding signal was 0.0811 normalized occupancy.
On to AAACGTTA, for which the binding signal was 0.0739 normalized occupancy.
Consider ACACATAT, for which the binding signal worked out at 0.0874 normalized occupancy.
With CATATGAA the figure was 0.088 normalized occupancy.
For ACGCGTCA, the binding signal came to 0.0796 normalized occupancy.
Turning to AACTGTAC, the binding signal was 0.0732 normalized occupancy.
As for ACCACACG, the binding signal was found to be 0.0972 normalized occupancy.
As to ACCTCTAT, the binding signal was found to be 0.0776 normalized occupancy.
With GATTTTTA the figure was 0.0759 normalized occupancy.
For GGTCTGTA, the binding signal worked out at 0.0752 normalized occupancy.
AATGCGTC: the binding signal turned out to be 0.0736 normalized occupancy.
Turning to CCTTGTCC, the binding signal stood at 0.0743 normalized occupancy.
For AGCACATG, the binding signal was determined as 0.187 normalized occupancy.
Consider GTGAGTCA, for which the binding signal amounted to 0.0793 normalized occupancy.
Turning to AATCGTGG, the binding signal is 0.0832 normalized occupancy.
For ATGTCACC, the binding signal is 0.08 normalized occupancy.
On to CACACACG, for which the binding signal turned out to be 0.0916 normalized occupancy.
AAGCGTGT: the binding signal is 0.0967 normalized occupancy.
As to CGCGTGCA, the binding signal amounted to 0.134 normalized occupancy.
As for ATGTGCAC, the binding signal was determined as 0.0959 normalized occupancy.
For the sequence GTACGCTA, the binding signal stood at 0.0796 normalized occupancy.
On to GTTCTCCA, for which the binding signal turned out to be 0.0767 normalized occupancy.
For ACGCGCGG, the binding signal stood at 0.0929 normalized occupancy.
As for CTAGAATA, the binding signal came to 0.0796 normalized occupancy.
For AACGAGAC, the binding signal worked out at 0.075 normalized occupancy.
AATGTGAA: the binding signal was 0.0782 normalized occupancy.
AAGCGTTA: the binding signal came to 0.0738 normalized occupancy.
Turning to ACGCACAT, the binding signal was found to be 0.0968 normalized occupancy.
For the sequence AGCGTGGC, the binding signal turned out to be 0.108 normalized occupancy.
